The values that follow come from PubChem BioAssay (NCATS).

What all share (experiment): qHTS profiling for inhibitors of Plasmodium falciparum proliferation (AID 504749); note: nearly all actives have a fitted effect of over 60% in size
Common to all, as to details: P. falciparum in erythrocytes, SYBR Green DNA, 72 h; series mostly up to 28.7 µM
Background: Quantitative high-throughput screening tests each substance at several concentrations.

One assay relates to CP247. An outline of the steps:
(§1)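 Quantitative HTS: compounds pinned into medium, infected erythrocytes added (0.3% parasitemia, 2.5% hematocrit), 72 h culture at 37 C under 5% CO2. Saponin/Triton lysis with SYBR Green I, overnight RT, then fluorescence read.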

In another assay the test system is CP250. In a few lines:
as §1

A further assay relates to CP252. In a few lines:
as §1

A further assay concerns CP256. An outline of the steps:
as §1

Another assay has as its system CP260. An outline of the steps: as §1
For the next assay, the system named is CP262. An outline of the steps: as §1
For a further assay, the system named is CP265. An outline of the steps:
as §1

The subject of a further assay is CP268. In a few lines:
as §1

A further assay deals with CP269. In a few lines:
as §1

In the next assay the test system is CP266. In a few lines: as §1

Records with an inconclusive call do not appear. Activity calls are given as the source filed them. Calls come from the whole dose curve; as a rule, active = well fitted inhibition curve with a large enough effect; inconclusive = small, poorly fitted or top-dose-only effect; inactive = flat fitted curve, though single readings scatter.
Potency is the fitted concentration of half-maximal effect.

Take `NC(=O)c1cccnc1`: the Potency result in the assay with CP247, in the assay on CP250, in the assay on CP252, in the assay on CP256, with CP260 and in the assay with CP262 was “inactive” throughout. Besides, the Potency entry in the assay with CP265, with CP268 and in the assay on CP269 was “inactive” throughout.
`COc1cnc(NS(=O)(=O)c2ccc(N)cc2)nc1`: the Potency result with CP247, in the assay on CP250, in the assay on CP252, in the assay with CP256, with CP260 and in the assay on CP262 was “inactive” each time. For the same molecule, the Potency entry in the assay with CP265, with CP268 and in the assay with CP269 was “inactive” each time.
For the molecule `COc1ccc2cc3[n+](cc2c1OC)CCc1cc2c(cc1-3)OCO2`, the Potency in the assay on CP247 is 3160 nM (active); in the assay with CP250, 1410 nM (active); in the assay with CP252, 1120 nM (active); in the assay on CP256, 282 nM (active); in the assay with CP260, 891 nM (active); in the assay with CP262, 757 nM (active). Besides, the Potency with CP265 was 891 nM (active); in the assay on CP268, 1350 nM (active); in the assay with CP269, 953 nM (active).
Consider `COC(=O)Nc1nc2ccc(C(=O)c3ccccc3)cc2[nH]1`, for which the Potency entry in the assay with CP247, in the assay on CP250, with CP252, in the assay with CP256, in the assay on CP260 and in the assay with CP262 was “inactive” throughout. For the same molecule, the Potency result with CP265 and in the assay on CP268 was “inactive” in each case.
Take `Cc1noc(NS(=O)(=O)c2ccc(N)cc2)c1C`: the Potency result in the assay on CP247, in the assay with CP250, with CP252, in the assay on CP256, in the assay with CP260 and in the assay on CP262 was “inactive” throughout. In addition, the Potency entry with CP265 and in the assay with CP269 was “inactive” each time.
For `Cc1cccc(N(C)C(=S)Oc2ccc3ccccc3c2)c1`, the Potency entry in the assay on CP247, in the assay with CP250, with CP252, with CP256, in the assay on CP260 and in the assay on CP262 was “inactive” each time. Further, the Potency result in the assay with CP265, with CP268 and with CP269 was “inactive” throughout.
Regarding `CCc1c2c(nc3ccc(OC(=O)N4CCC(N5CCCCC5)CC4)cc13)-c1cc3c(c(=O)n1C2)COC(=O)[C@]3(O)CC`, the Potency entry in the assay on CP247, in the assay with CP250, in the assay on CP252, with CP256, with CP260 and in the assay with CP262 was “inactive” in each case. Further, the Potency entry with CP265, in the assay with CP268 and in the assay with CP269 was “inactive” throughout.
Regarding `COc1ncnc(NS(=O)(=O)c2ccc(N)cc2)c1OC`, the Potency result in the assay on CP247, in the assay with CP250, in the assay with CP252, in the assay with CP256, in the assay on CP260 and in the assay on CP262 was “inactive” throughout. Also, the Potency result in the assay on CP265, in the assay on CP266, with CP268 and with CP269 was “inactive” throughout.
For the molecule `O=P(O)(O)C(O)(Cc1cccnc1)P(=O)(O)O`, the Potency entry with CP247, in the assay with CP250, in the assay with CP252, with CP256, with CP260 and in the assay with CP262 was “inactive” each time. Besides, the Potency result in the assay with CP265, with CP266, in the assay with CP268 and with CP269 was “inactive” each time.
On to `Nc1ccc(S(=O)(=O)Nc2ccccn2)cc1`, for which the Potency result in the assay on CP247, in the assay on CP250, with CP252, with CP256, in the assay with CP260 and with CP262 was “inactive” in each case. Moreover, the Potency entry with CP265, in the assay with CP266, in the assay on CP268 and in the assay with CP269 was “inactive” in each case.
Regarding `COc1nc(N)nc2c1ncn2[C@@H]1O[C@H](CO)[C@@H](O)[C@@H]1O`, the Potency entry with CP247, in the assay with CP250, in the assay with CP252, in the assay on CP256, in the assay with CP260 and in the assay on CP262 was “inactive” each time. Also, the Potency result in the assay with CP265, in the assay with CP266, with CP268 and in the assay on CP269 was “inactive” throughout.
As for `CCCN[C@H]1CCc2nc(N)sc2C1`, the Potency result in the assay with CP247, in the assay with CP250, in the assay on CP252, in the assay on CP256, with CP260 and in the assay on CP262 was “inactive” in each case. The Potency result in the assay on CP265, in the assay with CP268 and with CP269 was “inactive” in each case.
Consider `NCCCC(O)(P(=O)(O)O)P(=O)(O)O`, for which the Potency result in the assay on CP247, with CP250, in the assay with CP252, in the assay with CP256, in the assay on CP260 and in the assay on CP262 was “inactive” throughout. Moreover, the Potency entry in the assay on CP265, in the assay on CP268 and with CP269 was “inactive” in each case.
As for `CNS(=O)(=O)Cc1ccc2[nH]cc(CCN(C)C)c2c1`, the Potency entry in the assay on CP247, with CP250, in the assay with CP252, in the assay with CP256, in the assay on CP260 and in the assay on CP262 was “inactive” throughout. The Potency result with CP265, in the assay with CP266, in the assay with CP268 and in the assay on CP269 was “inactive” in each case.
`CC(C)(C#N)c1cc(Cn2cncn2)cc(C(C)(C)C#N)c1`: the Potency entry in the assay with CP247, in the assay on CP250, with CP252, in the assay on CP256, with CP260 and with CP262 was “inactive” each time. The Potency result with CP265, in the assay on CP266, in the assay on CP268 and in the assay with CP269 was “inactive” throughout.
For `Nc1nc(N)nc(-c2cc(Cl)ccc2Cl)n1`, the Potency result in the assay with CP247, in the assay with CP250, with CP252, with CP256, in the assay on CP260 and in the assay with CP262 was “inactive” in each case. The Potency result in the assay on CP265, in the assay with CP268 and in the assay with CP269 was “inactive” each time.
With `S=P(N1CC1)(N1CC1)N1CC1`, the Potency entry with CP247, with CP250, in the assay on CP252, with CP256, in the assay on CP260 and in the assay with CP262 was “inactive” throughout. The Potency result in the assay on CP265, with CP266, in the assay on CP268 and in the assay with CP269 was “inactive” in each case.
On to `CCn1cc(C(=O)O)c(=O)c2cc(F)c(N3CCN(C)CC3)cc21`, for which the Potency result in the assay on CP262, in the assay on CP266, in the assay on CP268 and with CP269 was “inactive” throughout.
For `CCC(C)(C)c1ccc(CC(C)CN2C[C@@H](C)O[C@@H](C)C2)cc1` (some centres not stated), the Potency entry with CP247, with CP250, in the assay with CP252, in the assay on CP256, with CP262 and with CP265 was “inactive” each time. The Potency entry in the assay with CP266, in the assay on CP268 and in the assay with CP269 was “inactive” throughout.
For the molecule `COc1c(N2CCNC(C)C2)c(F)cc2c(=O)c(C(=O)O)cn(C3CC3)c12` (configuration not stated), the Potency result in the assay on CP247, with CP252, with CP260, with CP265, with CP266 and in the assay with CP268 was “inactive” throughout.
